Measurements taken from paper PMC5540273 (PLoS ONE, 2017).

test system: CAMK2A; conditions: concentration: 1 μM, replicates: in singlicate; n = 1
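Also: KINOMEscan kinase panel screen.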

Row | SMILES | %Inh [%]
1 | O=C(Nc1ccc2c(c1)OCO2)NC1CCN(c2ccnc(NCc3ccc(F)cc3)n2)CC1 [GSK1379859] | 0
2 | CC(C)(C)c1ccc(C(=O)Nc2cn3cc(-c4ccccc4)ccc3n2)cc1 | 0
3 | C[C@@H]1CC[C@H](C(=O)NC2CCCCC2)CN1c1cc(-c2ccc3c(N)n[nH]c3c2)nc(N)n1 [GSK2291363] | 4
4 | O=C(Nc1n[nH]c2nc(-c3ccccc3)c(Cl)cc12)C1CC1 [SB-734909] | 0
5 | COC(=O)c1c(-c2ccccc2)c2cc(Br)ccc2c(=O)n1Cc1ccc(NC(=O)CCC(=O)O)cc1 | 0
6 | O=C(Nc1n[nH]c2cc(-c3ccccc3F)ccc12)C1CC1 [SB-733371] | 2
7 | Cc1nc(N(C)[C@H]2CN(C(=O)CC#N)CC[C@H]2C)c2cc[nH]c2n1 | 0
8 | Cc1nn2c(=O)cc(N3CCOCC3)nc2n1Cc1cccc(Cl)c1Cl [GSK2342769] | 0
9 | Cc1cccc(-c2nc(Nc3ccc4c(cnn4C)c3)c3ccccc3n2)n1 [GW876731] | 0
10 | FC(F)(F)c1ccc(-c2ncn(CCCN3CCOCC3)c2-c2ccncc2)cc1 [SB-217780] | 0
11 | COc1cc(Nc2ccnc3ccc(C(F)(F)F)cc23)cc(OC)c1OC [GW577382] | 0
12 | CCS(=O)c1ccc(-c2coc3ccc(-c4nnc(C)o4)cc23)cc1 (stereo not shown) | 0
13 | O=c1cc(N2CCOCC2)nc2n(Cc3ccc(F)c(Cl)c3)ccn12 [GSK2297099] | 0
14 | CCC(=O)c1c(-c2ccccc2)c2cc(Cl)ccc2c(=O)n1Cc1cc(S(C)(=O)=O)n(CCC(C)(C)O)n1 | 15
15 | Cn1c(=O)c(F)c(Nc2ccc(I)cc2F)c2c(=O)n(OC[C@H](O)CO)cnc21 | 4
16 | COc1cc(OC)cc(-c2cc3cnc(N)nc3nc2NC(=O)NC(C)(C)C)c1 | 0
17 | Fc1cccc(CSc2nnc(-c3ccc4c(c3)CCO4)o2)c1 | 16
18 | COc1cc(Nc2nccc(N3CCC(NC(=O)C4COc5ccccc5O4)C3)n2)cc(OC)c1OC (stereo not shown) [GSK1379761] | 8
19 | O=C1NC(=O)C(c2ccccc2)=C1Nc1cccc(O)c1 [SB-390534] | 17
20 | CN(C)c1cc(-c2ccc3c(N)n[nH]c3c2)nc(N)n1 [GSK2219329] | 0
21 | Cc1ccc(Oc2ccc(Nc3ncnc4cc[nH]c34)cc2C)cn1 | 0
22 | CN1C(=O)C(Nc2ccccc2)=C(c2ccccc2)C1=O [SB-300079] | 0
